According to the supplement of paper PMC11732987, “Enantioselective OTUD7B fragment discovery through chemoproteomics screening and high-throughput optimisation” (Communications Chemistry, 2025):

Columns and labels:
Assay in all cases: log2 ratio of Biotin-Ahx-Ub-VS probe labelling (fragment/DMSO); higher = less target engagement (more negative = stronger competition), active = hit call of the paper (q ≤ 0.05, log2 ratio ≤ -1)
Details in all cases: compound concentration: 200 uM; treatment time: 3 h
ALG13 = target: T1, ALG13 (UniProt Q9NP73)
T1 sequence (whole entry): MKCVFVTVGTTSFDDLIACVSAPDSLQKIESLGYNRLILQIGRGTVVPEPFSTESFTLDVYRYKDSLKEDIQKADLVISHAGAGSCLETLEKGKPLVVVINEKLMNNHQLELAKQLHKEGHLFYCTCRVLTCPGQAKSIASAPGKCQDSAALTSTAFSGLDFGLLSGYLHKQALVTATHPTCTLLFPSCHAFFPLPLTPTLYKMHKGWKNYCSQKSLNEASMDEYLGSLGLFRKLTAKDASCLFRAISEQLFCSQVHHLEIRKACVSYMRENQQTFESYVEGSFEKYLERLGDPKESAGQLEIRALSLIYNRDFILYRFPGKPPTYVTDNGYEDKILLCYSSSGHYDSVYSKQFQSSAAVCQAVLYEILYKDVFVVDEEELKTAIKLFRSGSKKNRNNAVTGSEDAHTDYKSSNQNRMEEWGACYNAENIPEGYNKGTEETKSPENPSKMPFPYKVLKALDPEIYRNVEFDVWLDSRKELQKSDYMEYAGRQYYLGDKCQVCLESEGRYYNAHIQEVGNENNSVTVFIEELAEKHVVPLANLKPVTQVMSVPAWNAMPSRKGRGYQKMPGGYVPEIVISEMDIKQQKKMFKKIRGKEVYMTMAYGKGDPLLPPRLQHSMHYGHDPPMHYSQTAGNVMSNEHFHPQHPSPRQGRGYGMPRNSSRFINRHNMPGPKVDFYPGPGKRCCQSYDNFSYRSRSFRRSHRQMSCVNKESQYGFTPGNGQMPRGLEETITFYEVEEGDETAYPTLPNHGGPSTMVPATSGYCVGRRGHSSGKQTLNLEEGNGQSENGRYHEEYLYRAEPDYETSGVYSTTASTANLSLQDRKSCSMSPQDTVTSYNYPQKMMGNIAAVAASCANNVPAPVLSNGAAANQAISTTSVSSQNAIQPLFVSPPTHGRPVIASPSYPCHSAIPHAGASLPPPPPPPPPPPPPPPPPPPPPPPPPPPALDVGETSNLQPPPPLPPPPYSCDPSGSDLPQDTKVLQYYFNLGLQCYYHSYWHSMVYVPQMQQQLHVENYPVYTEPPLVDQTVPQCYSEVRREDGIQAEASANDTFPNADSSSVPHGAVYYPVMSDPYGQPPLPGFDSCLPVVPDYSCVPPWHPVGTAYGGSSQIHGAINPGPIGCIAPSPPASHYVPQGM
Procedure, shortened: (§1)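 HEK293T lysate (495 µg per sample, in Tris/CHAPS/IGEPAL buffer with protease inhibitors) was treated in triplicate with fragment at 200 µM or with DMSO for 3 h. It was then treated with Biotin-Ahx-Ub-VS (0.5 µM final) for 1 h. Labelled DUBs were NeutrAvidin-enriched, digested with LysC and trypsin, and run by diaPASEF LC-MS/MS. Spectronaut label-free quantities were global-median-normalised. Values are average log2 ratios fragment/DMSO by unpaired t-test, using proteins with ≥2 unique peptides.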

ATXN3 = ATXN3 (UniProt P54252)
ATXN3, sequence (P54252 whole entry): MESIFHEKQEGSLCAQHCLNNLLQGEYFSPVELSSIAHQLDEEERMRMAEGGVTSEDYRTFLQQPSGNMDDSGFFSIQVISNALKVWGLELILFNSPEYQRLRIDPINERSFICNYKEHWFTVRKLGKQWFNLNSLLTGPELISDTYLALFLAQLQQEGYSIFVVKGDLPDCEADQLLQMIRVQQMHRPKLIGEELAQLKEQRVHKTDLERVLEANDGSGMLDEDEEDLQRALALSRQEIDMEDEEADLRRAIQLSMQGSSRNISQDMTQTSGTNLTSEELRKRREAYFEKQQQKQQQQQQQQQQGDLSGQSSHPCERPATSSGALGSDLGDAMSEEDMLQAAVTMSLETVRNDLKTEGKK
Procedure, shortened: as §1

BAP1 = target: T2, BAP1 (UniProt Q92560)
T2 sequence (whole entry): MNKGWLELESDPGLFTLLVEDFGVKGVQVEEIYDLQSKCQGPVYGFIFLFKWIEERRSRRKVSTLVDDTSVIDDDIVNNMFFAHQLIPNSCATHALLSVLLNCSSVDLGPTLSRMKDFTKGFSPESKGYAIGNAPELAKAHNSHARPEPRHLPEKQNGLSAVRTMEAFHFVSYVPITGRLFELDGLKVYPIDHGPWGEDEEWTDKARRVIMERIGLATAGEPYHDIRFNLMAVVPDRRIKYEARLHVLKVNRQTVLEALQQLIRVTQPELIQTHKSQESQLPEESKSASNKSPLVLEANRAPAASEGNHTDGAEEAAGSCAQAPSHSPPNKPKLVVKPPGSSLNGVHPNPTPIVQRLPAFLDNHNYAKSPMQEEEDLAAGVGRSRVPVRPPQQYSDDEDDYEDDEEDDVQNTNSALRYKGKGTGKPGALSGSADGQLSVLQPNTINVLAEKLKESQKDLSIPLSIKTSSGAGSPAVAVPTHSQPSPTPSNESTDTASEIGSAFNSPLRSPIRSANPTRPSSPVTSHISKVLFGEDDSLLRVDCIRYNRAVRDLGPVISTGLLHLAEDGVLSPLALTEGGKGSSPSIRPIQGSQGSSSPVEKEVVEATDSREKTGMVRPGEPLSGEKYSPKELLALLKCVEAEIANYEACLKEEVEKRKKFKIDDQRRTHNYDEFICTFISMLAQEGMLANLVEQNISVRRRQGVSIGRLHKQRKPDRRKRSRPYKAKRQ
Procedure, shortened: as §1

EIF3F = EIF3F (UniProt O00303)
EIF3F, sequence (O00303 whole entry): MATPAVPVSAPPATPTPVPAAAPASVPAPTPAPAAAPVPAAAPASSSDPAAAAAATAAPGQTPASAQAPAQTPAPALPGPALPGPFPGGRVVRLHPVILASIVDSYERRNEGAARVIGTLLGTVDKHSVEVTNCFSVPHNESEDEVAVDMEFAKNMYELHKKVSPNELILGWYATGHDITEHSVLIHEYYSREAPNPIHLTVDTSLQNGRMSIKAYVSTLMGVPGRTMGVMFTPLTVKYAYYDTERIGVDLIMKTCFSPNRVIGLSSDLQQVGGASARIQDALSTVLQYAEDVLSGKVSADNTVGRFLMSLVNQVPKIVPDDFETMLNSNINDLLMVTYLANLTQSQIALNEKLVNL
Procedure, shortened: as §1

EIF3H = EIF3H (UniProt O15372)
EIF3H, sequence (O15372 whole entry): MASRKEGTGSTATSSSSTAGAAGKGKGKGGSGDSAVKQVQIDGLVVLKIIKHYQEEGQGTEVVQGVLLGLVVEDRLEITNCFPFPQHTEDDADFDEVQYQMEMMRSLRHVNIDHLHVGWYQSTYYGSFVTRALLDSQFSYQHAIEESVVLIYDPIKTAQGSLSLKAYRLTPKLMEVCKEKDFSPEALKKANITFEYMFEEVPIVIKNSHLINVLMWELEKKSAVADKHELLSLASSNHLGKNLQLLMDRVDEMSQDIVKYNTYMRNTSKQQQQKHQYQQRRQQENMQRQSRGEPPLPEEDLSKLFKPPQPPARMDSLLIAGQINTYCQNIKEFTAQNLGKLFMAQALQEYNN
Procedure, shortened: as §1

FAM105A = target: T3, FAM105A (UniProt Q9NUU6)
T3 sequence (whole entry): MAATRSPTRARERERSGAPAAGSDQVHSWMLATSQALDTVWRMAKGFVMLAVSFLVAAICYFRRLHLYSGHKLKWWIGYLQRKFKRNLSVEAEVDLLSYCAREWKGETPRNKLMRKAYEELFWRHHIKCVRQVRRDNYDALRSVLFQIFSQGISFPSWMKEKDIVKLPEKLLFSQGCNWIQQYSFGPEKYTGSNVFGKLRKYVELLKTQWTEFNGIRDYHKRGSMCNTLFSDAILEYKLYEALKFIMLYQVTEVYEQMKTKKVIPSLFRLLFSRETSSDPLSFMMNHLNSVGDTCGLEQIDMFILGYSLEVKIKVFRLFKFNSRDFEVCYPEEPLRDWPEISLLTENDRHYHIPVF
Procedure, shortened: as §1

OTUB1 = OTUB1 (UniProt Q96FW1)
OTUB1, sequence (Q96FW1 whole entry): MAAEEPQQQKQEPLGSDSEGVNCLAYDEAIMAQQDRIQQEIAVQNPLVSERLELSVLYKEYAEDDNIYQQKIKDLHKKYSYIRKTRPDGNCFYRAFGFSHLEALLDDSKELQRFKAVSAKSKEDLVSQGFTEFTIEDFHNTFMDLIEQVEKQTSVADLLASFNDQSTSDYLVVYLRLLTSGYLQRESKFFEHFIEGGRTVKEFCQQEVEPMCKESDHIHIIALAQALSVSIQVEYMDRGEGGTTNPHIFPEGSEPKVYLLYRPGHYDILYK
Procedure, shortened: as §1

OTUD4 = target: T4, OTUD4 (UniProt Q01804)
T4 sequence (whole entry): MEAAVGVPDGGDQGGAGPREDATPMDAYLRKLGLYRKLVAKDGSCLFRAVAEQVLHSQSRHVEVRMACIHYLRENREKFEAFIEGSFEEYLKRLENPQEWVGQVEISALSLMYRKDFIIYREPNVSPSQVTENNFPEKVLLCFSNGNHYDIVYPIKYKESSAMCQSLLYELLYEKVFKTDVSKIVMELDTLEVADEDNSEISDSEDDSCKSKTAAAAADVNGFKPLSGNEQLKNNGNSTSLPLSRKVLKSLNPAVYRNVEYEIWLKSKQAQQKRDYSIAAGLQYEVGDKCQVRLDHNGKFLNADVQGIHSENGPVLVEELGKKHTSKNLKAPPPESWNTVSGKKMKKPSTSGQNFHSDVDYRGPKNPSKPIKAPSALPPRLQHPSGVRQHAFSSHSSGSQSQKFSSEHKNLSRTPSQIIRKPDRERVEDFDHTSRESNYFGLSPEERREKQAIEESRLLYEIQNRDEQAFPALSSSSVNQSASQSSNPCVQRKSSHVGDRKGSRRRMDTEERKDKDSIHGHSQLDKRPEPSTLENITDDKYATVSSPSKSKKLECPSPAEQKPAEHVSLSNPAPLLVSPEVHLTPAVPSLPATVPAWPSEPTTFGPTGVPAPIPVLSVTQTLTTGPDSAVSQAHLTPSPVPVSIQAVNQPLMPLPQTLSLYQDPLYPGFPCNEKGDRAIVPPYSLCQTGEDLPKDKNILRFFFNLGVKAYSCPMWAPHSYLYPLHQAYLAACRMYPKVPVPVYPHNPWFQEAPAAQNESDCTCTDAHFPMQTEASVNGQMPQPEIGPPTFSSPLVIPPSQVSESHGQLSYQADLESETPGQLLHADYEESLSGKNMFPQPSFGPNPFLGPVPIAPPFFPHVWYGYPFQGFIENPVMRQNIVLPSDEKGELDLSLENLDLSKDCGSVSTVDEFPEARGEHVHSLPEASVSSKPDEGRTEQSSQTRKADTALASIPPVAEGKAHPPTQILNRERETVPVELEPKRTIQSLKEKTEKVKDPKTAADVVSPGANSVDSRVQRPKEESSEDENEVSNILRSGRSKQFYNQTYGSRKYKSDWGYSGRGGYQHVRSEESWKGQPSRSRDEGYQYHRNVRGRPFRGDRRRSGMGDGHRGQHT
Procedure, shortened: as §1

OTUD5 = target: T5, OTUD5 (UniProt Q96G74)
T5 sequence (whole entry): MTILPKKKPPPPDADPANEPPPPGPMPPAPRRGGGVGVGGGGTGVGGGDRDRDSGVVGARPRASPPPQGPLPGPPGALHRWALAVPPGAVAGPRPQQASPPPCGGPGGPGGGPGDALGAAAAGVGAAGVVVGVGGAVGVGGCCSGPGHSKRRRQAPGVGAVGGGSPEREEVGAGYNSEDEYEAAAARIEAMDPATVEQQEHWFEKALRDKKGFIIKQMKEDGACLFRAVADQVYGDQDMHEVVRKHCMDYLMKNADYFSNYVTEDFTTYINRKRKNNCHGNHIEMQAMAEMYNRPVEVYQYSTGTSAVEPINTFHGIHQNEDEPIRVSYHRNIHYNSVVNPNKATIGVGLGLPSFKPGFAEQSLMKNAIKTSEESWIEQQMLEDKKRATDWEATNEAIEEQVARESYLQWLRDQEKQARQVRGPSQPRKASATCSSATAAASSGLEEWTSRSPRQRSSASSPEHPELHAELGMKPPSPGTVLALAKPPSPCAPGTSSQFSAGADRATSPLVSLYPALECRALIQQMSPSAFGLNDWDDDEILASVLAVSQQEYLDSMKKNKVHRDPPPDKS
Procedure, shortened: as §1

Measured: log2 ratio of Biotin-Ahx-Ub-VS probe labelling

Cc1ccc2nnc(CNC(=O)CCl)n2c1
active: BAP1 -1.05
inactive: ALG13 0.205 | ATXN3 -0.0879 | EIF3F -0.17 | EIF3H 0.00833 | FAM105A 0.283 | OTUB1 0.0976 | OTUD4 0.0524 | OTUD5 0.0162
